Hits are enriched below; roughly 11% of the tested compounds scored in any of these assays.
PNC inhibitor: perinucleolar compartment assembly inhibition. activity change (PNC), negative = inhibition, % at 10 µM. AID 2417. PC3M PTB-GFP, PNC prevalence imaging, 16 h; active compounds read low. 140,000 compounds, 3.1% hits;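 active = readout at or below -70, meaning at least 70% loss of cells showing the perinucleolar compartment, a nuclear body marking cancer cells; inconclusive = readout between -30 and a set limit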;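 note: plate controls were DMSO wells for no effect and camptothecin positive control wells for full effect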
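Read-out is percentage of cells bearing a perinucleolar compartment, from automated 20x imaging of fixed, Hoechst-stained PC3M PTB-GFP cells. Cells were seeded 4 h, then exposed 16 h to compound (23 nl of library stock) in duplicate plates.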
HPGD inh: HPGD (human) dehydrogenase inhibition. Potency, µM, for inactives: at the highest dose activity change, negative = inhibition, most hits filed as inhibitors. purified HPGD, NADH fluorescence kinetic, PGE2 substrate. P15428. 150,000 compounds, 4.3% hits. AID 894; note: potency is the fitted concentration of half-maximal effect
Target sequence (P15428 whole entry, looked up): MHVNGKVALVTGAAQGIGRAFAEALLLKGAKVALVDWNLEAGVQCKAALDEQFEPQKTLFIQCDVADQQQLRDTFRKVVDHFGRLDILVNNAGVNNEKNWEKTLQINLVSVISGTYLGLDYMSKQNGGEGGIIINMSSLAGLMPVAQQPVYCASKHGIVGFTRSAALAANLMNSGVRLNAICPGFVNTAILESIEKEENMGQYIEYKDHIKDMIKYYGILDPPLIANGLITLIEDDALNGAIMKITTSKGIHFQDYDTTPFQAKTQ
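20 nM HPGD preincubated 15 min at room temperature with compound in 50 mM Tris-HCl pH 8, 0.01% Tween 20. Started with 1 mM NAD+ and 30 uM prostaglandin E2; NADH fluorescence (360/450 nm) read 5 times over 30-s intervals, last minus first.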
ALDH1A1 inh: inhibitors of human aldehyde dehydrogenase 1A1. Purified ALDH1A1, NADH fluorescence, propionaldehyde substrate. Potency, µM (doses to about 75.3 µM), for inactives: top-dose activity, negative = inhibition, usual class: inhibitors. 220,000 compounds, 7.3% hits. AID 1030;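 note: potency is the fitted concentration of half-maximal effect; plate controls were no enzyme wells and a reference inhibitor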
Active calls of the source: *; u = inconclusive; x = not tested or not shown; [ ] = dose if it differs, or a comment. Unless noted, calls come from the whole dose curve; as a rule, active = well fitted inhibition curve with a large enough effect (not every such curve was filed as active); inconclusive = small, poorly fitted or top-dose-only effect, or another doubt; inactive = no such curve, though single readings can be large or run the other way. Unless noted, % is set by controls: 0 for no effect and ±100 for the full control effect.

SMILES	PNC inhibitor	HPGD inh	ALDH1A1 inh
COc1cc(SC)ccc1C(=O)N1CCCCCC1	-17	3.2µM*	6%
CCCn1c(C)nc2c(NCCN3CCCCC3)nc(C)nc21	x	-5%	6%
CN1C(=O)OC2(C)CCc3ccccc3C12C (stereo unspecified)	u	x	32µM*
O=C(NCc1ccc2c(c1)OCO2)C1CCN(S(=O)(=O)c2ccc(Br)s2)CC1	-5	-13%	u
COc1ccc(NC(=O)N2CCCc3ccccc32)cc1	u	-6%	-10%
Cn1/c(=N/NC(=O)c2ccccc2F)sc2ccccc21	x	x	0%
Cc1ccc(NC(=O)CN2C(=O)NC(Cc3c[nH]c4ccccc34)C2=O)cc1S(=O)(=O)N1CCCCC1 (stereo unspecified)	-25	-7%	7%
CCCN1C(=O)C(NC(=O)c2ccncc2)(C(F)(F)F)C2=C1CC(C)(C)CC2=O (stereo unspecified)	20	-14%	7.1µM*
CSc1nc(N)nc(SCC(=O)c2ccc(C)cc2)c1C#N	32	-17%	-45%
O=C1C2ON(c3ccccc3)C(c3cccnc3)C2C(=O)N1Cc1ccccc1 (stereo unspecified)	u	-12%	35µM*
CC(=O)c1c(O)c(C)c(O)c2c1OC1=CC(=O)C(C(C)=O)C(=O)[C@@]12C (stereo partly specified)	x	-3%	11%
COc1ccccc1NC(=O)C1=C(C)NC(SCC(=O)c2ccccc2)=C(C#N)C1c1ccco1 (stereo unspecified)	u	u	14µM*
Cc1ccccc1OCCOc1ccccc1C=C(C#N)C#N	55	-13%	3.5µM*
CCOC(=O)CN1C(=O)C(O)=C(C(C)=O)C1c1ccc([N+](=O)[O-])cc1 (stereo unspecified)	-111*	-26%	-33%
COc1ccccc1N1CCN(C(=O)CSc2nnc3c4ccccc4n(CC(=O)O)c3n2)CC1	u	-6%	-4%
C[N+]12CCCCC1C(COC(=O)c1ccc3c(c1)OCO3)CCC2 (stereo unspecified)	5	-1%	u
CCCCOC(=O)C1=C(C)Nc2ncnn2C1c1cccc(OC)c1OC (stereo unspecified)	-20	2%	u
Cc1csc(NC(=O)c2nc(-c3ccccc3)n(-c3ccccc3)n2)n1	28	-8%	14µM*
Cc1ccc(CC2SC(=Nc3ccccc3)N(c3ccccc3)C2=O)cc1 (stereo unspecified)	-29	-2%	12%
CC1=C(CC[C@H](C)CO)O[C@@H]2C[C@@H]3[C@H]4CC[C@H]5C[C@@H](O)CC[C@]5(C)[C@@H]4CC(=O)[C@@]3(C)[C@@H]12	x	-3%	-10%[13.5 µM]
CN(CCCNC(=O)c1cc2c(Cl)nc3ccccc3c2s1)Cc1ccccc1	x	x	28µM*
Cc1noc2ncnc(Oc3ccc(F)cc3)c12	-29	-5%	16%
Cc1onc(-c2c(F)cccc2Cl)c1C(=O)NCCc1ccc(S(N)(=O)=O)cc1	-95*	-23%	10%
COc1ccc(CCNC(=O)CSc2nn(-c3ccccc3)c(=S)s2)cc1OC	-17	-6%	-11%
CCOC(=O)C1CCN(S(=O)(=O)C(F)(F)c2nc3ccccc3s2)CC1	1	-12%	u
SMILES	PNC inhibitor	HPGD inh	ALDH1A1 inh
CCn1cc(Br)c(C(=O)Nc2cccc(SC)c2)n1	u	-9%	u
COc1ccc(N=C2SCC(=O)N2c2ccc(OC)cc2)cc1	32	-8%	-1%
O=C(CCS(=O)(=O)c1ccc(Br)s1)NCc1ccccc1	-3	4%	1%
COC(=O)c1ccccc1NC(=S)NC(NC(=O)COc1ccccc1)C(Cl)(Cl)Cl (stereo unspecified)	68	22µM*	u
CCOC(=O)c1cc(-c2ccccc2)n(CCC(=O)O)c1C	-14	-12%	0%
COc1c[nH]n(C2CCCCC2)c(=O)c1=O	-19	x	3%
O=c1cc(-c2ccccc2)oc2cc(O)c(O)cc12	x	18µM*	2%
CC1(C)Cc2nc3nc(SCC(=O)NCCc4ccccc4)n(-c4ccccc4)c(=O)c3cc2CO1	36	-14%	2.5µM*
O=C(O)C1CCCCN1S(=O)(=O)c1ccc(Cl)s1 (stereo unspecified)	-15	-10%	16µM*
O=C(NNC(=O)C1CC(c2cccnc2)=NO1)Nc1cccc(F)c1 (stereo unspecified)	-15	-4%	6%
O=C(c1ccccc1NS(=O)(=O)c1cccs1)N1CCCC1	-7	-6%	3%
CC(C)(C)c1nc(SCC(=O)Nc2nc3c(s2)CCCC3)c2ccccc2n1	-95*	-8%	4%
CCCCOCCCNC(=O)c1ccc(OCC)cc1	-18	-16%	6%
O=C(c1sc2ccccc2c1Cl)N1CCN(c2ncccn2)CC1	16	-11%	13µM*
CCCCNS(=O)(=O)c1ccc2nc(-c3cccnc3)cc(C(=O)NCCCOCC)c2c1	x	x	-16%
CCCOc1ccc(CNC(=O)Cn2c(=O)oc3ccccc32)cc1	u	-16%	-6%
CC(C)(C)C1CCC(=NNC(=O)c2ccccc2-n2cccc2)CC1 (stereo unspecified)	16	-14%	5µM*
COc1ccc2c(c1)OCC(Cc1ccc(OC)c(O)c1)C2=O (stereo unspecified)	x	u	-13%
CC1C(=NO)C(C)C(c2ccc(N(C)C)cc2)NC1c1ccc(N(C)C)cc1 (stereo unspecified)	37	-16%	6%
COc1cccc(C2CC(C(F)(F)F)n3ncc(C(=O)NCc4ccco4)c3N2)c1 (stereo unspecified)	-28	20µM*	-3%
O=C(NC1CCCC1)c1ccc2nc[nH]c2c1	2	-26%	2%
O=C1/C(=C/c2ccccc2)CCCc2ccccc21	23	-1%	-9%
Cc1cccc(Nc2n[nH]c(=S)s2)c1C	-20	10µM*	3.5µM*
O=[N+]([O-])c1ccc(Cl)c(/C=N/N2CCN(Cc3ccccc3)CC2)c1	-29	-7%	-4%
COc1cc2oc(=O)cc(-c3ccc(-c4cccc(N)c4)cc3)c2c(OC)c1OC	x	-23%	u
SMILES	PNC inhibitor	HPGD inh	ALDH1A1 inh
Fc1cccc(-c2cc3nc4c(c(N5CCOCC5)n3n2)CCCC4)c1	-91*	u	u
CCOC(=O)c1c(C)[nH]c(C)c1C(=O)COC(=O)c1ccc(Cl)c(S(N)(=O)=O)c1	-21	-12%	-1%
CCOC(=O)C1(Cc2ccccc2C(F)(F)F)CCN(C2CCN(C(C)C)CC2)CC1	x	x	1%
COC(=O)c1ccc(-n2nnnc2SC)cc1	1	13µM*	28µM*
CCOc1cc(/C=C/c2cc(C(F)(F)F)[nH]c(=O)n2)ccc1O	x	x	-3%
COC(=O)c1sc2ncn(-n3c(C)ccc3C)c(=O)c2c1C	3	-13%	-15%
COc1ccccc1CCNC(=O)c1ccoc1C	19	-17%	-8%
Cc1[nH]c2ccccc2c1NC(=O)CN1CCN(C(=O)c2ccco2)CC1	x	x	6.3µM*
CC(C)CCNc1nc2c(c(=O)n(Cc3cccc(F)c3)c(=O)n2C)n1C	9	u	13µM*
COc1ccc(N2CCN(C(=O)c3ccc(NS(=O)(=O)c4cccc(F)c4)cc3)CC2)cc1	-28	-14%	u
O=C(CCN1C(=O)S/C(=C\c2ccccc2)C1=O)Nc1ccc(S(=O)(=O)Nc2nccs2)cc1	21	-20%	u
O=C(NCC1CCCO1)c1ccccc1-c1nc(-c2ccc(Cl)cc2)no1 (stereo unspecified)	13	0%	-5%
O=C(CSc1nc2ccccc2s1)N1c2ccccc2Sc2ccc(Cl)cc21	u	-5%	u
Cn1c(C(=O)c2ccccc2[N+](=O)[O-])nc2ccccc21	x	x	7%
